# Laboratory results as given in PubChem BioAssay (NCATS).
# Inconclusive results are not listed. Entries that show only a call come without a potency. A number with no mark means an inactive call. Active and inactive are the calls of the source. Calls follow the shape of the dose curve; as a rule, active = well fitted curve in the direction sought with a large enough effect; inconclusive = small, poorly fitted or top-dose-only effect, or another doubt; inactive = no such curve, though single readings can be large; an effect the other way counts as inactive or inconclusive.
# Experiments:
# [1] = Quantitative High-Throughput drug screen in 47 multiple myeloma cell lines against the NCATS MIPE library collection: NCIH929_DSMZ cell viability assay (AID 1918978); also: nearly all actives have a fitted effect of over 35% in size; also: potency is read from the fitted curve at half-maximal effect
# Outline: (§1)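 qHTS format: cells plated (500/well), pin-dosed with MIPE 4.0 compounds, kept 48 h at 37 °C. Readout was CellTiter-Glo luminescence, median RLU.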
# [2] = Quantitative High-Throughput drug screen in 47 multiple myeloma cell lines against the NCATS MIPE library collection: OCIMY1_PLB cell viability assay (AID 1918979); also: nearly all actives have a fitted effect of over 35% in size; also: potency is read from the fitted curve at half-maximal effect
# Outline: as §1
# [3] = Quantitative High-Throughput drug screen in 47 multiple myeloma cell lines against the NCATS MIPE library collection: MM1S_ATCC cell viability assay (AID 1918980); also: nearly all actives have a fitted effect of over 45% in size; also: potency is read from the fitted curve at half-maximal effect
# Outline: as §1
# [4] = Quantitative High-Throughput drug screen in 47 multiple myeloma cell lines against the NCATS MIPE library collection: LP1_DSMZ cell viability assay (AID 1918982); also: nearly all actives have a fitted effect of over 35% in size; also: potency is read from the fitted curve at half-maximal effect
# Outline: as §1
# [5] = Quantitative High-Throughput drug screen in 47 multiple myeloma cell lines against the NCATS MIPE library collection: KMS28PE_JCRB cell viability assay (AID 1918983); also: nearly all actives have a fitted effect of over 35% in size; also: potency is read from the fitted curve at half-maximal effect
# Outline: as §1
# [6] = Quantitative High-Throughput drug screen in 47 multiple myeloma cell lines against the NCATS MIPE library collection: OCIMY7_PLB cell viability assay (AID 1918987); also: nearly all actives have a fitted effect of over 65% in size; also: potency is read from the fitted curve at half-maximal effect
# Outline: as §1
# [7] = Quantitative High-Throughput drug screen in 47 multiple myeloma cell lines against the NCATS MIPE library collection: OCIMY5_PLB cell viability assay (AID 1918988); also: nearly all actives have a fitted effect of over 65% in size; also: potency is read from the fitted curve at half-maximal effect
# Outline: as §1
# [8] = Quantitative High-Throughput drug screen in 47 multiple myeloma cell lines against the NCATS MIPE library collection: MMM1_PLB cell viability assay (AID 1918976); also: nearly all actives have a fitted effect of over 35% in size; also: potency is read from the fitted curve at half-maximal effect
# Outline: as §1
# [9] = Quantitative High-Throughput drug screen in 47 multiple myeloma cell lines against the NCATS MIPE library collection: KMS34_JCRB cell viability assay (AID 1918985); also: nearly all actives have a fitted effect of over 40% in size; also: potency is read from the fitted curve at half-maximal effect
# Outline: as §1
# [10] = Quantitative High-Throughput drug screen in 47 multiple myeloma cell lines against the NCATS MIPE library collection: OPM1_PLB cell viability assay (AID 1918989); also: nearly all actives have a fitted effect of over 40% in size; also: potency is read from the fitted curve at half-maximal effect
# Outline: as §1
# [11] = Quantitative High-Throughput drug screen in 47 multiple myeloma cell lines against the NCATS MIPE library collection: KMS12BM_JCRB cell viability assay (AID 1918971)
# Outline: (§2)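 Myeloma cell lines, 500 cells per well, exposed to MIPE 4.0 library compounds for 48 h at 37C, 5% CO2. Viability from ATP by CellTiter-Glo luminescence; normalised to DMSO (100%) and media-only (0%) wells.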
# [12] = Quantitative High-Throughput drug screen in 47 multiple myeloma cell lines against the NCATS MIPE library collection: KMS26_JCRB cell viability assay (AID 1918975); also: nearly all actives have a fitted effect of over 45% in size; also: potency is read from the fitted curve at half-maximal effect
# Outline: as §2
# [13] = Quantitative High-Throughput drug screen in 47 multiple myeloma cell lines against the NCATS MIPE library collection: MM1R_ATCC cell viability assay (AID 1918981); also: nearly all actives have a fitted effect of over 35% in size; also: potency is read from the fitted curve at half-maximal effect
# Outline: as §1
# [14] = Quantitative High-Throughput drug screen in 47 multiple myeloma cell lines against the NCATS MIPE library collection: L363_DSMZ cell viability assay (AID 1918984); also: nearly all actives have a fitted effect of over 40% in size; also: potency is read from the fitted curve at half-maximal effect
# Outline: as §1
# [15] = Quantitative High-Throughput drug screen in 47 multiple myeloma cell lines against the NCATS MIPE library collection: SKMM1_PLB cell viability assay (AID 1919863); conditions: SKMM1 myeloma viability, CellTiter-Glo ATP, 48 h; viability: active compounds read low; also: nearly all actives have a fitted effect of over 35% in size; also: potency is read from the fitted curve at half-maximal effect
# Outline: as §1
# [16] = Quantitative High-Throughput drug screen in 47 multiple myeloma cell lines against the NCATS MIPE library collection: KMS12PE_JCRB cell viability assay (AID 1918972); also: nearly all actives have a fitted effect of over 30% in size; also: potency is read from the fitted curve at half-maximal effect
# Outline: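 Luminescent ATP measurement with CellTiter-Glo gives viability, scaled between DMSO-only wells (100%) and media-only wells (0%). Cells, 500 per well, faced library compounds for 48 hours at 37C.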
# [17] = Quantitative High-Throughput drug screen in 47 multiple myeloma cell lines against the NCATS MIPE library collection: MOLP8_DSMZ cell viability assay (AID 1918977); also: nearly all actives have a fitted effect of over 45% in size; also: potency is read from the fitted curve at half-maximal effect
# Outline: as §1
# [18] = Quantitative High-Throughput drug screen in 47 multiple myeloma cell lines against the NCATS MIPE library collection: KMS20_JCRB cell viability assay (AID 1918973); also: nearly all actives have a fitted effect of over 45% in size
# Outline: (§3)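 CellTiter-Glo ATP luminescence gave viability after 48 h compound treatment at 37C of 500 multiple myeloma cells per well. Normalisation used DMSO-only wells as 100% and media-only wells as 0% viability; primary qHTS of approved and investigational drugs.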
# [19] = Quantitative High-Throughput drug screen in 47 multiple myeloma cell lines against the NCATS MIPE library collection: KMS21BM_JCRB cell viability assay (AID 1918974); conditions: ATP luminescence, 48 h; viability: at 45.8 µM (top of the series) unless noted; also: potency is read from the fitted curve at half-maximal effect
# Outline: as §3
smiles,measurement,setting,value
CCN(CC)CCOc1ccc(Cc2ccccc2)cc1,Potency,[1],inactive
same,Potency,[2],inactive
same,Potency,[3],23500 nM (active)
same,Potency,[4],14800 nM (active)
same,Potency,[5],20900 nM (active)
same,Potency,[6],inactive
same,Potency,[7],11800 nM (active)
O=C(NCCO[N+](=O)[O-])c1cccnc1,Potency,[8],inactive
same,Potency,[1],inactive
same,Potency,[2],inactive
same,Potency,[4],inactive
same,Potency,[5],inactive
same,Potency,[9],inactive
same,Potency,[7],inactive
same,Potency,[10],inactive
COc1cc(Nc2c(C#N)cnc3cc(OCCCN4CCN(C)CC4)c(OC)cc23)c(Cl)cc1Cl,Potency,[11],14800 nM (active)
same,Potency,[12],18700 nM (active)
same,Potency,[8],20900 nM (active)
same,Potency,[1],3720 nM (active)
same,Potency,[3],29600 nM (active)
same,Potency,[13],18700 nM (active)
same,Potency,[5],18700 nM (active)
same,Potency,[14],1660 nM (active)
same,Potency,[9],16600 nM (active)
same,Potency,[6],743 nM (active)
same,Potency,[7],18700 nM (active)
same,Potency,[10],2640 nM (active)
same,Potency,[15],23500 nM (active)
O=C1c2c(O)cc(O)cc2OC(c2ccc(O)c(O)c2)C1O (stereo not given),Potency,[16],inactive
same,Potency,[12],inactive
same,Potency,[17],inactive
same,Potency,[1],inactive
same,Potency,[2],inactive
same,Potency,[6],14800 nM (active)
same,Potency,[7],inactive
same,Potency,[10],inactive
CN1CCC(=C2c3ccccc3CCc3sccc32)CC1,Potency,[17],inactive
same,Potency,[1],inactive
same,Potency,[13],inactive
same,Potency,[5],inactive
same,Potency,[9],inactive
same,Potency,[7],inactive
same,Potency,[10],18700 nM (active)
same,viability,[15],99.6%
OC(CN1CCN(c2cccc(Cl)c2)CC1)C(c1ccccc1)c1ccccc1 (stereo not given),Potency,[17],inactive
same,Potency,[1],inactive
same,Potency,[14],inactive
CS(=O)(=O)OCCCCOS(C)(=O)=O,Potency,[16],inactive
same,Potency,[18],inactive
same,Potency,[8],16600 nM (active)
same,Potency,[1],inactive
same,Potency,[2],inactive
same,Potency,[3],inactive
same,Potency,[13],3720 nM (active)
same,Potency,[5],13200 nM (active)
same,Potency,[9],inactive
same,Potency,[6],inactive
same,Potency,[7],5900 nM (active)
same,Potency,[10],inactive
CCCOc1ccc2nc(NC(=O)OC)[nH]c2c1,Potency,[11],6.6 nM (active)
same,Potency,[12],1050 nM (active)
same,Potency,[8],1320 nM (active)
same,Potency,[1],1480 nM (active)
same,Potency,[13],8.3 nM (active)
same,Potency,[5],6.6 nM (active)
same,Potency,[9],5.9 nM (active)
same,Potency,[7],2.6 nM (active)
same,Potency,[10],18.7 nM (active)
same,Potency,[15],9.3 nM (active)
CCN(CC)C(=S)SSC(=S)N(CC)CC,Potency,[11],9.3 nM (active)
same,Potency,[12],10.5 nM (active)
same,Potency,[8],18.7 nM (active)
same,Potency,[17],9.3 nM (active)
same,Potency,[2],23.5 nM (active)
same,Potency,[3],9.3 nM (active)
same,Potency,[13],9.3 nM (active)
same,Potency,[4],20.9 nM (active)
same,Potency,[5],11.8 nM (active)
same,Potency,[14],inactive
same,Potency,[9],23.5 nM (active)
same,Potency,[6],1 nM (active)
same,Potency,[7],5.9 nM (active)
same,Potency,[10],1 nM (active)
same,Potency,[15],10.5 nM (active)
CC(C)[C@H](N)C(=O)OCCOCn1cnc2c(=O)[nH]c(N)nc21,Potency,[12],inactive
same,Potency,[8],inactive
same,Potency,[1],inactive
same,Potency,[2],inactive
same,Potency,[13],inactive
same,Potency,[5],14800 nM (active)
same,Potency,[10],inactive
CCN(CCO)CCCC(C)Nc1ccnc2cc(Cl)ccc12 (stereo not given),Potency,[16],inactive
same,Potency,[19],inactive
same,Potency,[12],inactive
same,Potency,[17],inactive
same,Potency,[1],inactive
same,Potency,[2],inactive
same,Potency,[4],inactive
same,Potency,[5],inactive
same,Potency,[14],inactive
same,Potency,[9],inactive
same,Potency,[7],inactive
same,Potency,[10],inactive
CN(C)C(=O)COC(=O)Cc1ccc(OC(=O)c2ccc(N=C(N)N)cc2)cc1,Potency,[17],inactive
same,Potency,[2],inactive
same,Potency,[4],inactive
same,Potency,[5],inactive
same,Potency,[14],5260 nM (active)
same,Potency,[10],418 nM (active)
same,viability,[15],150%
CN1C(C(=O)Nc2ccccn2)=C(O)c2sccc2S1(=O)=O,Potency,[16],inactive
same,Potency,[12],inactive
same,Potency,[8],2350 nM (active)
same,Potency,[1],inactive
same,Potency,[2],inactive
same,Potency,[13],inactive
same,Potency,[4],inactive
same,Potency,[9],inactive
same,Potency,[7],6620 nM (active)
same,Potency,[10],inactive
CC(=O)NC[C@H]1CN(c2ccc(N3CCOCC3)c(F)c2)C(=O)O1,Potency,[12],inactive
same,Potency,[8],4690 nM (active)
same,Potency,[17],7430 nM (active)
same,Potency,[1],inactive
same,Potency,[2],inactive
same,Potency,[13],inactive
same,Potency,[5],inactive
same,Potency,[9],inactive
same,Potency,[15],3720 nM (active)
COc1cc(OC)c(C(=O)CCCN2CCCC2)c(OC)c1,Potency,[16],inactive
same,Potency,[19],18700 nM (active)
same,Potency,[17],inactive
same,Potency,[1],inactive
same,Potency,[2],inactive
same,Potency,[3],16600 nM (active)
same,Potency,[13],inactive
same,Potency,[4],inactive
same,Potency,[9],inactive
same,Potency,[7],inactive
same,Potency,[10],inactive
CN(C)C(=O)[C@H](O)[C@H](Cc1ccccc1)NC(=O)c1cc2cc(Cl)ccc2[nH]1,Potency,[16],2090 nM (active)
same,Potency,[12],20900 nM (active)
same,Potency,[1],1320 nM (active)
same,Potency,[3],18700 nM (active)
same,Potency,[13],13200 nM (active)
same,Potency,[14],2640 nM (active)
same,Potency,[9],935 nM (active)
same,Potency,[6],2960 nM (active)
same,Potency,[7],13200 nM (active)
same,Potency,[10],6620 nM (active)
